Measurements from PubChem BioAssay (NCI).
The panel holds about 83,000 compounds, 20% with a hit somewhere; the sample as a whole holds those more often.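 Activity criterion: percent growth below 10, measured after cells in 96-well plates were exposed to a single compound concentration for 48 hours.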 The source made the active and inactive calls.

These compounds were tested on UACC-62 melanoma (assay: NCI-60 one-dose screen, 48 h (100 = growth as untreated, 0 = no growth, -100 = all killed)). Details: 10 µM.

Q: Which growth does the source give for `O=C(/C=C/c1ccco1)c1nc2ccccc2n1Cc1ccc(Br)cc1` here?
A: The growth was 28.7% (inactive).

Q: For `O=C(/C=C/c1ccco1)c1nc2ccccc2n1Cc1ccc(F)cc1`, which growth is on record?
A: Its growth is 45.4% (inactive).

Q: `COc1cc2cc(C(=O)N3C[C@@H](CCl)c4c3cc(OC(=O)N3CCN(C)[C@@H]5CSSC[C@@H]53)c3ccccc43)[nH]c2c(OC)c1OC` was tested. Which growth did it give?
A: Its growth is -91.4% (active).

Q: For `C#CC[Se]C(=O)c1ccc2n[se]nc2c1`, which growth is on record?
A: The growth was 51.4% (inactive).

Q: With `O=C(/C=C/c1ccc(Cl)cc1Cl)c1nc2ccccc2n1Cc1ccc(F)cc1` as the compound, how does the growth read?
A: Its growth is 40.1% (inactive).

Q: With `O=C(/C=C/c1ccc(Cl)cc1)c1nc2ccccc2n1Cc1ccc(Br)cc1` as the compound, how does the growth read?
A: The growth was 48.6% (inactive).

Q: With `CCOP(=O)(OCC)C(NC(C)=O)C(=O)SCCN` (centres undefined) as the compound, how does the growth read?
A: Its growth is 95.8% (inactive).

Q: `COc1cc2cc(C(=O)N3C[C@@H](CCl)c4c3cc(OC(=O)N3CCN(C)[C@@H]5CSSC[C@H]53)c3ccccc43)[nH]c2c(OC)c1OC` was tested. Which growth did it give?
A: Its growth is -92.9% (active).

Q: With `COc1ccc2cc([C@H](C)C(=O)[Se]CCC#N)ccc2c1` as the compound, how does the growth read?
A: The growth was -67.7% (active).

Q: How did the growth turn out when `CC12OOC(C)(OO1)C2CCC(=O)OCCNc1ccnc2cc(Cl)ccc12` (centres undefined) was run?
A: Its growth is 88.1% (inactive).

Q: Which growth does the source give for `CC(C)N=C([Se])NC(=O)c1cccs1` here?
A: The growth was 27.5% (inactive).

Q: Which growth does the source give for `Cc1ccc2[nH]c(=S)n(-c3ccc(F)cc3)c(=O)c2c1` here?
A: The growth was 90.7% (inactive).

Q: How did the growth turn out when `CCOC(=O)C1=C(Nc2ccccc2)C(=O)OC12C(=O)Nc1ccccc12` (centres undefined) was run?
A: The growth was 93.5% (inactive).

Q: With `CC12CCC3(CCC(=O)NCCCNc4ccnc5cc(Cl)ccc45)[C@@](C)(OO[C@]3(C)O1)O2` as the compound, how does the growth read?
A: Its growth is 11.1% (inactive).

Q: How did the growth turn out when `CC[C@]12C=CCN3CC[C@@]4(c5ccc(OC)cc5N(C)[C@H]4[C@@](O)(C(=O)OC)[C@@H]1OC(=O)CCCC[P+](C1CCCCC1)(C1CCCCC1)C1CCCCC1)[C@@H]32` was run?
A: The growth was -96.9% (active).

Q: With `CC(=O)Oc1ccccc1C(=O)[Se]C(=NC(C)C)NC(C)C` as the compound, how does the growth read?
A: The growth was -44.2% (active).

Q: How did the growth turn out when `COCCOCCOCCOc1ccc(-n2cc(CCCN(CCNc3ccnc4cc(Cl)ccc34)C(=O)CCC(=O)O[C@@H]3O[C@@H]4OC5(C)CC[C@H]6[C@H](C)CC[C@@H]([C@H]3C)[C@@]46OO5)nn2)cc1` was run?
A: Its growth is 37% (inactive).

Q: `C[C@H]1[C@@H](CC(=O)N[C@@H](Cc2coc3ccccc23)B(O)O)O[C@@H]2OC3(C)CC[C@H]4[C@H](C)CC[C@@H]1[C@@]24OO3` was tested. Which growth did it give?
A: Its growth is -90.8% (active).

Q: With `COP(=O)(CC(F)(F)C(F)(F)F)OC` as the compound, how does the growth read?
A: The growth was 65.3% (inactive).

Q: `CC12OOC(C)(OO1)C2CCC(=O)NCCNc1ccnc2cc(Cl)ccc12` (centres undefined) was tested. Which growth did it give?
A: Its growth is 91.8% (inactive).

Q: `CC[C@]12C=CCN3CC[C@@]4(c5ccc(OC)cc5N(C)[C@H]4[C@@](O)(C(=O)OC)[C@@H]1OC(=O)CCC[P+](c1ccc(C)cc1)(c1ccc(C)cc1)c1ccc(C)cc1)[C@@H]32` was tested. Which growth did it give?
A: The growth was -96.8% (active).

Q: How did the growth turn out when `CC(C)N=C([Se])NC(=O)c1ccccc1` was run?
A: Its growth is -35.3% (active).

Q: `CC[C@]12C=CCN3CC[C@@]4(c5ccc(OC)cc5N(C)[C@H]4[C@@](O)(C(=O)OC)[C@@H]1OC(=O)CCC[P+](C1CCCCC1)(C1CCCCC1)C1CCCCC1)[C@@H]32` was tested. Which growth did it give?
A: The growth was -97.3% (active).

Q: For `CC1=C(COCCOC(=O)c2ccc(S(=O)(=O)F)cc2)C2=C(C)C3(CC3)[C@@](C)(O)C(=O)C2=C1`, which growth is on record?
A: Its growth is -88.5% (active).

Q: Which growth does the source give for `CC[C@]12C=CCN3CC[C@@]4(c5ccc(OC)cc5N(C)[C@H]4[C@@](O)(C(=O)OC)[C@@H]1OC(=O)CCCC[P+](c1ccc(OC)cc1)(c1ccc(OC)cc1)c1ccc(OC)cc1)[C@@H]32` here?
A: The growth was -95.2% (active).

Q: For `CC1=C(CCC=NNC(N)=O)C2=C(C)C3(CC3)[C@@](C)(O)C(=O)C2=C1`, which growth is on record?
A: The growth was -88.1% (active).

Q: For `CC[C@@]12CC(C(=O)OC)=C3Nc4cc5c(cc4[C@@]34CCN(C[C@H]3O[C@H]31)[C@@H]24)[C@@H]1[C@H](O5)[C@@H](O)[C@@]2(CC)CC(C(=O)OC)=C3Nc4cc(OC)ccc4[C@@]34CCN1[C@@H]24`, which growth is on record?
A: Its growth is 3% (active).

Q: With `CCOP(=O)(CC(F)(F)C(F)(F)F)OCC` as the compound, how does the growth read?
A: Its growth is 44.7% (inactive).

Q: How did the growth turn out when `CC1=C2C(=C[C@@](C)(COP(=O)(Oc3ccccc3)Oc3ccccc3)[C@@H]2O)C(=O)[C@@](C)(O)C12CC2` was run?
A: Its growth is -87.7% (active).

Q: With `CC(=O)Oc1ccccc1C(=O)NC([Se])=NC1CCCCC1` as the compound, how does the growth read?
A: The growth was -57.5% (active).

Q: `C[C@H]1[C@H](OC(=O)CCC(=O)N(CCCc2cn(-c3ccc(CN4CCOCC4)cc3)nn2)CCNc2ccnc3cc(Cl)ccc23)O[C@@H]2OC3(C)CC[C@H]4[C@H](C)CC[C@@H]1[C@@]24OO3` was tested. Which growth did it give?
A: The growth was 16.6% (inactive).

Q: `O=C(/C=C/c1ccc(Cl)cc1)c1nc2ccccc2n1Cc1ccc(F)cc1` was tested. Which growth did it give?
A: Its growth is 23.5% (inactive).

Q: With `CC1=C(CCC=O)C2=C(C)C3(CC3)[C@@](C)(O)C(=O)C2=C1` as the compound, how does the growth read?
A: The growth was -96.5% (active).

Q: Which growth does the source give for `O=C(NC([Se])=NC1CCCCC1)c1ccc2c(c1)OCO2` here?
A: Its growth is 76.3% (inactive).

Q: For `C[C@H]1[C@H](OC(=O)CCC(=O)N(CCCc2cn(-c3ccc(C#N)cc3)nn2)CCNc2ccnc3cc(Cl)ccc23)O[C@@H]2OC3(C)CC[C@H]4[C@H](C)CC[C@@H]1[C@@]24OO3`, which growth is on record?
A: Its growth is 43.3% (inactive).

Q: Which growth does the source give for `C[C@H]1[C@@H](Oc2ccc(-c3cn(-c4ccnc5cc(Cl)ccc45)nn3)cc2)O[C@@H]2OC3(C)CC[C@H]4[C@H](C)CC[C@@H]1[C@@]24OO3` here?
A: The growth was 21.2% (inactive).

Q: For `COc1ccc(/C=C/C(=O)c2nc3ccccc3n2Cc2ccc(Br)cc2)cc1`, which growth is on record?
A: The growth was 65% (inactive).

Q: `COC(=O)CCn1c(-c2ccc(-n3cc(-c4ccc(O[C@H]5O[C@@H]6OC7(C)CC[C@H]8[C@H](C)CC[C@@H]([C@H]5C)[C@@]68OO7)cc4)nn3)cc2)nc2ccccc21` was tested. Which growth did it give?
A: The growth was 10.8% (inactive).

Q: Which growth does the source give for `C[C@H]1[C@H](OC(=O)CCC(=O)N(CCCc2cn(-c3ccc([N+](=O)[O-])cc3)nn2)CCNc2ccnc3cc(Cl)ccc23)O[C@@H]2OC3(C)CC[C@H]4[C@H](C)CC[C@@H]1[C@@]24OO3` here?
A: Its growth is 39% (inactive).
